Compound activity (PubChem BioAssay)
This is a sample that favours compounds with a hit; in the whole collection about 11% have one here.
L3MBTL1 inh – inhibitors of human L3MBTL1; Q9Y468; 230,000 compounds, 0.66% hits; AlphaScreen L3MBTL1–H3K9me1 peptide binding; AID 485360; Potency, µM (titrated, usually from 57.1 µM), for the others: at the top dose activity, negative = inhibition, usual class: inhibitors; also: % is scaled to controls: 0 for no effect and ±100 for the full control effect; nearly all actives have a fitted effect of over 60% in size
Target sequence (Q9Y468 whole entry, looked up): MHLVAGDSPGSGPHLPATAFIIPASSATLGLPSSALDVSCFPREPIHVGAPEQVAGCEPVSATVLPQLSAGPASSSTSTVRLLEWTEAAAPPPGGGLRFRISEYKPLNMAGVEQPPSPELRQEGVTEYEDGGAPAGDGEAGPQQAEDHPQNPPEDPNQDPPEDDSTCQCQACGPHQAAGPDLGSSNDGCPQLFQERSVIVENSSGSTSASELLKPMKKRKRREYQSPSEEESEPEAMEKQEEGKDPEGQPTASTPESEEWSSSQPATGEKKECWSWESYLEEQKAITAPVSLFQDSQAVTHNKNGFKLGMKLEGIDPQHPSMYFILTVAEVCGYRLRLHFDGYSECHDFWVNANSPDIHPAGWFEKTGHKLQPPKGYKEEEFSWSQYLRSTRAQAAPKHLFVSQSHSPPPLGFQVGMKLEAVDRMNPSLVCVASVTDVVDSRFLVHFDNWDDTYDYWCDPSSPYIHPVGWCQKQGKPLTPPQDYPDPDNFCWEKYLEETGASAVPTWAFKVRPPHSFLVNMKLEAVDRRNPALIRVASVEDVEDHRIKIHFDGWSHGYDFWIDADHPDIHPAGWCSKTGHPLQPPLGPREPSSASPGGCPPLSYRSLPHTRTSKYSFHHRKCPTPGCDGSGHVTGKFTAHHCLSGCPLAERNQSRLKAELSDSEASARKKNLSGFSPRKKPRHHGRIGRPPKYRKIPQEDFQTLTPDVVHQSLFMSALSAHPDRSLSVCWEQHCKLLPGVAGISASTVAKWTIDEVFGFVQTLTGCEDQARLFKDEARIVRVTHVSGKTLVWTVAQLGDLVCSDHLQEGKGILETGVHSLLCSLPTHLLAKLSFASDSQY
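AlphaScreen proximity signal between nickel-chelate acceptor and streptavidin donor beads (final 10 ug/mL) reports binding of 50 nM L3MBTL1 to 75 nM biotin-H3 K9me1 peptide; complex incubated with compounds 30 min at room temperature; cefsulodin titration as control.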
HP1b chromo inh – blocks HP1-beta chromodomain binding to methylated histone tails; P83916; AlphaScreen HP1-beta / biotin-H3K9me3 peptide binding; Potency, µM (series often up to 114 µM), inactives show at the top dose activity change, negative = inhibition, usual class: inhibitors; 390,000 compounds, 0.56% hits; AID 540317; also: nearly all actives have a fitted effect of over 70% in size
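HP1-beta protein (50 nM final) preincubated 30 min at room temperature with biotinylated H3(1-18)K9me3 peptide (50 nM) in PBS pH 7.4, 0.01% Tween-20, then compound added for 30 min. AlphaScreen streptavidin donor/nickel chelate acceptor beads (10 ug/mL final), 30 min dark, luminescence read.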
BAZ2B inh – blocks human BAZ2B. AlphaScreen BAZ2B-H3K14Ac peptide displacement. Potency, µM (series often up to 114 µM), inactives show top-dose activity change, negative = inhibition, actives largely listed as inhibitors. 360,000 compounds, 4.4% hits. AID 504333; also: % is scaled to controls: 0 for no effect and ±100 for the full control effect; nearly all actives have a fitted effect of over 60% in size
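AlphaScreen displacement: compounds (up to 110uM) incubated 30 min at room temperature with a preformed 50 nM BAZ2B/50 nM biotinylated H3K14Ac peptide complex in PBS pH 7.4 with Tween-20. Donor and acceptor beads at 10 ug/mL final added, 20 min light-protected before reading.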
JMJD2A Tudor – inhibitors of human JMJD2A Tudor domain | AID 504339 | O75164 | 390,000 compounds, 4.4% hits | Potency, µM (doses to about 114 µM), without a hit: at the top dose activity change, negative = inhibition, usual class: inhibitors | AlphaScreen JMJD2A-Tudor / H3K4me3 peptide binding; also: % is scaled to controls: 0 for no effect and ±100 for the full control effect; nearly all actives have a fitted effect of over 50% in size
G9a block – G9a (human) methyltransferase inhibition; G9a H3K9 monomethylation, AlphaScreen, 2 h; Potency, µM (titrated, usually from 102 µM), for the others: top-dose activity, negative = inhibition, actives largely listed as inhibitors; 350,000 compounds, 8.8% hits; AID 504332; also: % is scaled to controls: 0 for no effect and ±100 for the full control effect; nearly all actives have a fitted effect of over 75% in size
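Signal arises when biotinylated H3K9 peptide, once monomethylated, bridges streptavidin donor and antibody-captured acceptor beads. Enzyme at 20 nM was preincubated 15 min with test compounds; peptide 500 nM and SAM 20 uM then reacted for 2 h.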
An asterisk follows results filed as active; u = inconclusive; x = not tested or not shown; ! = a repeat was not active; [ ] = remark or other dose. Calls follow the shape of the dose curve; as a rule, active = well fitted inhibition curve with a large enough effect; inconclusive = small, poorly fitted or top-dose-only effect; inactive = no such curve, though single readings can be large or run the other way. Potency is read from the fitted curve at half-maximal effect.

SMILES	L3MBTL1 inh	HP1b chromo inh	BAZ2B inh	JMJD2A Tudor	G9a block
S=C(Nc1cccc2ccccc12)Nc1cccc2ccccc12	x	-23.3%	x	-26.2%	x
COC(=O)CCCCC(=O)C1C(=O)CC(C)(C)C(C(=O)OC)C1=O (stereo not given)	-0.5%	16.5%	-1.1%	u	u
O=C(CSc1n[nH]c(-c2ccco2)n1)Nc1ccc(Br)cc1	x	-21.7%[57 µM]	-32.5%	44.7µM*	-1.9%
O=C1C2=C(C(=O)c3ccccc31)C1O[C@](CCCCN3C(=O)c4ccccc4C3=O)(Cc3c1ccc1ccccc31)O2	x	x	u	x	-28.1%[2.33 µM]
O=C(CNC(=O)c1nc[nH]c1C(=O)N1CCNCC1)OCc1ccccc1	7.2%	27.4%	50.1µM*	50.1µM*	-37.9%[12.7 µM]
COc1ccc(C2=NN(CC(=O)NCCCN(C)c3ccccc3)C(=O)CC2)cc1	x	-13.4%	u	u	u
O=C(O)c1ccccc1C(=O)N1N=C2/C(=C/c3cccc([N+](=O)[O-])c3)CCCC2C1c1cccc([N+](=O)[O-])c1 (stereo not given)	-3.9%	-5.0%	44.7µM*	u	50.1µM*
COC(=O)C(CC(=O)c1ccc(Br)cc1)n1ccnc1 (stereo not given)	-13.8%	x	50.1µM*	x	u
O=C(CN1CCN(CC(=O)c2ccc(F)cc2)CC1)Nc1ccccc1Cl	0.3%	-1.6%	-4.9%	-31.3%	7.08µM*
COC(=O)C1CCN(c2c([N+](=O)[O-])cc(C(F)(F)F)cc2[N+](=O)[O-])CC1	-22.9%	u	35.5µM*	-20.5%[11.4 µM]	u
COc1ccc(C(c2nnnn2CCc2ccccc2)N2CCN(C3CCCC3)CC2)cc1OC (stereo not given)	3.9%	49.7%	u	-3.6%	50.1µM*
CC1CCN(C(=O)CSc2nnc3c(n2)[nH]c2ccccc23)CC1	x	-1.0%	-16.5%	u	18.1%
CCn1c2ccccc2c2n[nH]c(=S)nc21	x	8.0%	-24.0%	-19.1%	7.94µM*
CN(CCc1ccccn1)C(=S)NC(=O)c1ccco1	13.5%	0.7%	u	-6.9%	20µM*
CCOC(=S)NC(=O)c1sc2ccccc2c1Cl	-7.3%	-17.1%	-27.9%[57.1 µM]	-23.2%	28.4%[0.501 µM]
COc1cc(NC(=O)C2=CC(c3cccs3)=NS(=O)(=O)N2C)cc(OC)c1OC	-22.2%	8.1%	u	u	44.7µM*
CCOc1cc(N2CCOCC2)c(OCC)cc1NS(=O)(=O)c1ccc(Cl)s1	u	-2.1%	50.1µM*	u	u
COc1ccc(-c2nc(CSCC(=O)N3CCN(c4ccc(OC)cc4)CC3)c(C)o2)cc1	x	-19.1%	35.5µM*	u	11.2µM*
CC1=CC(C)=Nc2ccc(C)cc2N1	x	49.6%	-34.4%	-5.8%	44.7µM*
CCOC(=O)N/N=C/c1ccc(N2CCOCC2)s1	-4.7%	0.1%	-3.9%	-24.8%	39.8µM*
CC(=O)C1=C(O)C(=O)N(c2ccc(O)cc2)C1c1cccc([N+](=O)[O-])c1 (stereo not given)	-1.6%	21.9%	4.1%	-6.8%	50.1µM*
O=C(CN1CCCCCC1)Nc1ccccc1F	3.5%	u	56.2µM*	2.24µM*	8.91µM*
CCOc1ccccc1CN1CCN(Cc2ccc3cc(F)ccc3n2)CC1CCO (stereo not given)	-3.7%	36.4%	-30.7%	-14.4%	79.4µM*
O=C(Nc1cc(S(=O)(=O)N2CCOCC2)ccc1N1CCCCC1)c1ccc(Cl)cc1	-7.2%	u	-8.7%	-35.7%	u
COc1ccccc1NC(=O)Cn1c(O)c(N=NC(=O)c2ccccc2O)c2ccccc21	2.8%	17.3%	56.2µM*	-34.7%	44.7µM*
SMILES	L3MBTL1 inh	HP1b chromo inh	BAZ2B inh	JMJD2A Tudor	G9a block
COCCNC(=O)CSc1nc2nn(-c3ccccc3)c(=O)c-2c2n1CCCCC2	16.8%	-12.0%	-3.1%	56.2µM*	6.8%
O=C(CC1SC(=O)N(c2ccccc2)C1=O)Nc1ccc(Cl)cc1 (stereo not given)	-2.2%	10.2%	-35.7%	-23.3%	44.7µM*
O=c1[nH]c(/C=C/c2ccccc2)c([N+](=O)[O-])c(=O)[nH]1	3.2%	19.6%	-3.6%	-14.5%	-44.8%
COc1ccc2c(c1)O/C(=C\c1ccco1)C2=O	x	u	14.1µM*	u	x
O=S(=O)(c1ccc(-c2csc(=Nc3ccccc3)n2CCCN2CCOCC2)cc1)N1CCOCC1	-21.4%	u	39.8µM*	u	37.9%[0.501 µM]
CC(C)COc1ccc(C(=O)OCCN2CCCCC2)cc1	x	73.1%	3.9%	-18.9%	18.6%[2.33 µM]
CSCC(=O)N1CCC(n2nccc2NC(=O)c2ccc3c(c2)OCO3)CC1	x	7.6%	0.6%	u	44.7µM*
O=C(CN1CCCC1)OCCCc1ccccc1	-17.0%	-0.9%	-6.3%	-11.4%	-16.7%[59 µM]
CCC(CC)=NNc1cccc([N+](=O)[O-])c1	-11.9%	1.1%	u	-35.8%	u
COc1cccc2[nH]c3c(N4CCN(Cc5ccc6c(c5)OCO6)CC4)ncnc3c12	7.3%	x	35.5µM*	x	44.7µM*
NS(=O)(=O)c1ccc(Nc2nc3ccccc3nc2NS(=O)(=O)c2cccc([N+](=O)[O-])c2)cc1	u	-24.9%	u	u	31.6µM*
Cc1ccc(Cl)cc1NC(=O)Cn1c(SCC(=O)NCc2ccccc2)nc2ccccc21	x	24.1%	-17.0%	-7.0%	1.5%[12.7 µM]
CO/C=C\C=C/c1nnn(-c2ccc(Cl)cc2)n1	-9.3%	43.7%	-10.5%	-5.6%	50.1µM*
CC(C)(C)C(=O)Nc1ccc(Cc2ccncc2)cc1	x	48.2%	x	-4.5%	x
Cc1ccc(OCc2cnc(Cl)s2)c(C)c1	48.2%	160.8%	288.6%	124.1%	-4.3%
CCn1c(-c2ccccc2SC)n[nH]c1=S	0.0%	7.1%	-15.1%	u	14.1µM*
O=C(NNC(=O)c1ccc(S(=O)(=O)N2CCOCC2)cc1)c1ccccc1	x	21.2%	11.5%	-1.4%	22.1%
CCOc1cc(/C=C2/C(=N)N3N=C(CC)SC3=NC2=O)ccc1OC(=O)c1ccco1	x	-3.3%	-16.9%	-33.3%	x
Cc1[nH]c2ccc(F)cc2c1CCN(Cc1cccnc1)C(=S)Nc1ccccc1	x	-1.5%	x	u	56.2µM*
O=C(c1ccc(CS(=O)c2ccccc2Cl)o1)N1CCN(c2cccc(C(F)(F)F)c2)CC1 (stereo not given)	x	9.5%	u	-31.1%	u
Cc1cc2c(s1)c1cnn(Cc3cc(C(F)(F)F)cc(Cl)c3F)c(=O)c1n2C	x	x	x	-26.7%	x
CC(=O)N1CCc2c(sc3c2c(=O)n(-c2ccccc2)c(=O)n3CC(=O)Nc2cccc(C)c2)C1	x	18.0%	-1.0%	-18.5%	0.2%[59 µM]
COc1ccc(C#Cc2cnc(Cl)c3cncnc23)cc1OC	x	29.0%	x	-29.9%	x
CCC(C)NCCCCOc1ccc(Cl)cc1C (stereo not given)	13.6%	-20.0%	-13.5%	14.1µM*	u
CC(/C=C/c1cccc(Oc2ccc(F)cc2)c1)N(O)C(N)=O (stereo not given)	x	x	x	x	8.6%[59 µM]
COc1ccccc1C1C2=C(N=C3SCC(=O)N31)c1ccccc1CC2 (stereo not given)	2.6%	10.4%	u	-26.5%	u
O=C(COc1ccc(S(=O)(=O)NCc2ccccc2)cc1Cl)NCc1ccccn1	x	-3.7%	-37.5%	-12.7%	44.7µM*
O=C(O)C(Cc1c[nH]c2ccccc12)NS(=O)(=O)c1ccc(Cl)cc1 (stereo not given)	-17.4%	13.0%	8.2%	0.6%	u
